Measurements: PubChem BioAssay (NCI)
Compounds without any hit were thinned out: in the full panel of roughly 79,000, 15% have a hit. Cut-off read from the data, not from the text of the source: active = growth inhibition above about 70%; inactive = the rest.

Experiments:
[1] = NCI Yeast Anticancer Drug Screen. Data for the rad50 strain (AID 155);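 note: 0% = growth of vehicle-only cultures of the same strain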; settings: S. cerevisiae rad50 strain growth inhibition; at 50.0 µM; active compounds read high
Method in brief: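 Yeast carrying a defined DNA repair defect were exposed to test compounds, and growth was compared with vehicle-treated controls to give percent inhibition.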

[2] = NCI Yeast Anticancer Drug Screen. Data for the mec2-1 strain (AID 157); settings: S. cerevisiae mec2-1 strain, at 50.0 µM, active compounds read high
Method in brief: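 mec2-1 yeast strain, carrying an alteration in DNA damage repair or cell cycle control, was exposed to compounds; growth inhibition was measured relative to vehicle-treated controls.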

[3] = NCI Yeast Anticancer Drug Screen. Data for the mlh1 rad18 strain (AID 175); settings: S. cerevisiae mlh1 rad18 strain growth inhibition; at 50.0 µM; active compounds read high
Method in brief: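 Growth inhibition of the yeast strain was measured after compound exposure and expressed relative to vehicle-treated controls. The strain carries defined defects in DNA damage repair.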

Measured: growth inhibition

COc1ccccc1N1C(=O)CC(Sc2ccccc2N)C1=O (stereo not drawn)
inactive: [1] -2.4% | [2] -19.4% | [3] 13.1%

Cc1ccc2nc3c(nc2c1)-c1cccc2cccc-3c12
inactive: [1] -18.6% | [2] -43% | [3] -12.4%

Cc1ccc(CNc2cc(C)ccn2)cc1
inactive: [1] 42.9% | [2] 23.9% | [3] 26.9%

CCOC(=O)c1sc(N)c(C(=O)OCC)c1C
inactive: [1] -38.2% | [2] -46.8% | [3] -20.1%

CCOC(=O)NC(C)(C)CN(C(=O)OCC)C(C)(C)CO
inactive: [1] 3.5% | [2] -26.2% | [3] 8.05%

N#CC1(c2ccc(Cl)cc2)CCCC1
inactive: [1] -15.3% | [2] -44% | [3] -14.8%

O=C(O)COC1CC(=O)N2c3ccccc3C34CCN5C(=O)C(=O)C(CC53)C1C24 (stereo not drawn)
inactive: [1] -1.7% | [2] -24.9% | [3] -9.5%

O=C(O)c1ccccc1C(=O)NNC(=O)c1ccccc1C(=O)O
inactive: [1] 4.65% | [2] -5.3% | [3] -13.6%

O=C(Cc1cccc2ccccc12)N/N=C/c1ccc2c(c1)CCC2
inactive: [1] 14.9% | [2] -13.2% | [3] -8.45%

COc1ccc(-c2cc(=O)c3c(O)cccc3o2)cc1
inactive: [1] 2.65% | [2] -37.1% | [3] -1.35%

CCCCCCCCCC(O)CCCCC (stereo not drawn)
inactive: [1] -1.85% | [2] -21.2% | [3] 15.3%

CCOc1ccc(Br)cc1C=O
inactive: [1] 54.2% | [2] 17.4% | [3] 45.1%

COc1cccc(/C=C/C(=O)c2ccc(Cl)cc2)c1OC
inactive: [1] 27% | [2] 30.1% | [3] 16.2%

COc1cc(/C=N\Nc2ccccc2[N+](=O)[O-])cc(OC)c1OC
inactive: [1] -11.4% | [2] -25.4% | [3] -12.9%

O=[N+]([O-])c1cccc(C=Nc2cccc(C(F)(F)F)c2)c1
inactive: [1] 6.95% | [2] 4.35% | [3] -12.2%

CC(C)c1nc(-c2ccccc2)c(-c2ccccc2)[nH]1
inactive: [1] 43.2% | [2] 13.1% | [3] 54.7%

CCCCCCC(=O)CCCCCCCCCCCCC(=O)OC
inactive: [1] 2.3% | [2] -1.65% | [3] 12.7%

Nc1ccccc1SC1CC(=O)N(c2cccc3ccccc23)C1=O (stereo not drawn)
inactive: [1] -19.6% | [2] -7.6% | [3] -12.8%

CCOc1ccc(N=c2ssc(SC)c2-c2ccccc2)cc1
inactive: [1] 3.4% | [2] -10.8% | [3] 20.5%

C[N+]12OC3CC1C1OC1C2C3 (stereo not drawn)
inactive: [1] -4.55% | [2] -9.4% | [3] 25.4%

CCOC(=O)C1CCC(C(=O)OCC)N1c1ccc(C=O)cc1 (stereo not drawn)
inactive: [1] 16.1% | [2] -18.1% | [3] -3.45%

CC(=O)Nc1ccc(/C=C/C(=O)c2ccc(Cl)cc2)cc1
inactive: [1] 18.2% | [2] -4.65% | [3] 2.75%

CC(CN1CCCC1)C(O)(Cc1ccccc1)c1ccccc1 (stereo not drawn)
inactive: [1] -0.05% | [2] -2.7% | [3] -4.15%

O=C1NC(=O)C(c2ccccc2)(C2CCC2)N1 (stereo not drawn)
inactive: [1] -6.95% | [2] -33.1% | [3] -13.3%

Cc1ccc(N2C(=O)CC(Sc3ccccc3N)C2=O)cc1 (stereo not drawn)
inactive: [1] -8.75% | [2] -17.4% | [3] -9.3%

CC[n+]1c(C)n(Cc2ccc(C(=O)O)cc2)c2cc(F)ccc21
inactive: [1] -10.8% | [2] -14.7% | [3] 27.9%

COc1ccc(/C(C#N)=C2C=C(Cl)/C(=N/O)C=C/2Cl)cc1
inactive: [1] -6.55% | [2] -7.45% | [3] -19.2%

CCOC(=O)CN1C(=O)C(=O)c2ccccc21
inactive: [1] 18.9% | [2] 5.3% | [3] 24.4%

Cc1ccc(NCN2C(=O)c3ccccc3C2=O)cc1Cl
inactive: [1] 20.1% | [2] -5.55% | [3] 28.3%

CCN(CC)c1cc(C(C)(C)C)cc(C(C)(C)C)c1
inactive: [1] 0.45% | [2] -21.5% | [3] -11.1%

O=C(O)c1cc(N=Nc2ccccc2)ccc1O
inactive: [1] -19.1% | [2] -12.7% | [3] -23.8%

CCOC(=O)/C=C(\C)Nc1ccc(F)cc1
inactive: [1] -0.5% | [2] -17.6% | [3] 14.2%

COc1cc(/C=C(/C#N)C(N)=O)ccc1O
inactive: [1] -1.7% | [2] -35% | [3] -54.9%

CCCOC(=O)C(=O)C(C#N)c1ccccc1 (stereo not drawn)
inactive: [1] 21.1% | [2] -0.35% | [3] 16.9%

CCCCCCCCCCCCCCCC(C)(C)O
inactive: [1] -29% | [2] -27.6% | [3] 5.1%

CCOc1ccc(Br)cc1/C=N/NS(=O)(=O)c1ccc(C)cc1
inactive: [1] 46.7% | [2] 29.1% | [3] 8.35%
